# Assay results published in PubChem BioAssay (NCATS).
# Results filed as inconclusive are left out. The source made the active and inactive calls. The call rests on the fitted dose curve; in most records, active means well fitted cell-killing curve with a large enough effect; inconclusive means small, poorly fitted or top-dose-only effect, or effect the other way; inactive means flat fitted curve, though single readings scatter. Where a SMILES comes first, the peptide text is derived from it. [ ]: non-standard residue; d: D form. ξ: configuration not given here. ξLac(3-iPr) = CC(C)CC(O)C(=O)O; NMeV = CN[CH](C(=O)O)C(C)C; NMeA = CN[CH](C)C(=O)O; βAla = NCCC(=O)O
# System: HeLa
# Test: Primary qHTS to identify gynecologic anti-cancer compounds using libraries of approved drugs and bioactive compounds (AID 1345084); further: nearly all actives have a fitted effect of over 55% in size
# Conditions: Gynecologic cancer cell panel viability, ATPlite luminescence, 48 h; series mostly up to 57.5 µM; activity change, negative = cytotoxicity: at the top concentration
# Text: National Center for Advancing Translational Sciences [NCATS] Assay Overview: Chemotherapeutic drug responses vary from cancer to cancer and from patient to patient. These variations could be caused by a number of factors including patient genomic background, tumor mutations, tumor heterogeneity, and aspects of drug treatment. Chemotherapeutic drug resistance is also a common issue and can lead to ineffective treatment and patient death. Here we have profiled the cell killing effects of thousands of compounds to characterize the responses in three gynecological cancers, identify cancer-selective compounds, and understand the diversity of responses to these compounds from pan-cancer suppressors to single cell line selective compounds. In this assay, we screened a 7,914 compound drug library that included approved drug and bioactive compounds in six ovarian, three cervical, and […] placental cancer cell lines using the ATPlite assay for cell viability. […] The cervical cancer cell lines included HeLa, Ca Ski, and C-33 A. The placental cancer cell lines included JEG-3. HEK 293T cells were used as the control cell line to determine the selectivity index. ATPlite is a luminescence based assay reliant on the conversion of a luciferase substrate to light in the presence of ATP. As a cytotoxic compound will suppress growth and decrease the number of cells, the concentration of ATP will decrease, and less light signal will be detected in the well.
# Assay Protocol Summary: 1,000 cells in 4 uL of media were dispensed into white, solid bottom 1536-well plates using a Multidrop Combi (Thermo Scientific). The Assay plates were incubated for 16 hours at 37 C with 5% CO2 in assay plates, followed by the addition of 23 nL of DMSO or drug dissolved in DMSO. Each compound was assayed in five concentrations (0.092, 0.46, 2.3, 11.5, and 57.5 uM), using the automated Wako 1536 Pin Tool workstation and incubated at 37 C with 5% CO2 48 hours. 4 uL of ATPlite, the ATP monitoring reagent, was then added to the each well of the assay plates using the Multidrop Combi reagent dispenser followed by incubation for 15 minutes at room temperature. The resulting luminescence was measured using the ViewLux plate reader.
# On the % scale 0 is the no-effect control and ±100 the full control effect; potency means the concentration at half of the fitted maximal effect.
Compound,"activity change, negative = cytotoxicity",Potency
CNC(=O)c1cc(C#N)cc(C)c1NC(=O)c1cc(Br)nn1-c1ncccc1Cl,-3.37% (inactive),–
CN1Cc2c(ccc3c2OCO3)[C@@H]2[C@H]1c1cc3c(cc1C[C@@H]2O)OCO3,–,3160 nM (active)
C[C@H]1CCC/C=C/C2C[C@H](O)C[C@H]2[C@H](O)/C=C/C(=O)O1 (stereo not given in full),–,355 nM (active)
CC(=O)O[C@@H]1[C@@H](O)[C@H]2O[C@@H]3C=C(C)[C@@H](O)C[C@]3(CO)[C@]1(C)[C@]21CO1,–,2510 nM (active)
C=C1CC[C@H]2[C@@H](/C=C(\C)C(=O)[C@@]3(OC(C)=O)C[C@H](C)[C@H](OC(=O)c4ccccc4)[C@@H]3[C@H]1OC(C)=O)C2(C)C,2.79% [at 25.3 µM] (inactive),–
c1cncc(OC[C@@H]2CCN2)c1,11.7% (inactive),–
C[C@H]1CN(Cc2ccc(CC(=O)N3CCC(Nc4cccc(F)c4)CC3)cc2)CCN1,-10.2% (inactive),–
COC(=O)C12C(=O)C(C)(O)C(=O)C1(C)C(C)=CC1C34CCC(OC3=O)C(C)(C)C4CCC12C (stereo not given),-16.3% [at 25.3 µM] (inactive),–
CC[C@@H]1C[C@H]2CC[C@H](O2)[C@H](C)C(=O)O[C@@H](C)C[C@@H]2CC[C@@H](O2)[C@@H](C)C(=O)O[C@H](CC)C[C@H]2CC[C@H](O2)[C@H](C)C(=O)O[C@@H](C)C[C@@H]2CC[C@@H](O2)[C@@H](C)C(=O)O1,–,794 nM (active)
CC(=O)O[C@H]1CN2CCC1CC2,-5.76% (inactive),–
NC(=O)[C@@H](CC1CC1)[C@@H](CCC(F)(F)F)C(=O)N[C@H]1N=C(c2ccccc2)c2cccc(F)c2NC1=O,1.51% (inactive),–
CC(=O)OC[C@]12C[C@H](OC(=O)CC(C)C)C(C)=C[C@H]1O[C@@H]1[C@H](O)[C@@H](OC(C)=O)[C@@]2(C)[C@@]12CO2,–,158 nM (active)
CC1=CC2(O)/C=C/C(C)(O)C(O)C(O)/C=C/C(=O)OC23C(=O)NC(CC(C)C)C3C1C (stereo not given),2.15% [at 25.3 µM] (inactive),–
N#Cc1ccc([C@H]2CCCC[C@H]2O)cc1C(F)(F)F,3.87% (inactive),–
CC(=O)O[C@H]1CC[C@H]2[C@@H]3CC[C@H]4CC(=O)C=C(C)[C@]4(C)[C@H]3CC[C@]12C,7.42% (inactive),–
C[C@H](CCC(=O)O)C[C@H](C)C[C@H](C)C(=O)/C=C(\O)[C@H](C)C[C@H](C)C/C=C/[C@@H](C)[C@@H](O)[C@@H](C)[C@@H](O)C[C@@H]1CC[C@@](C)([C@H]2CC[C@@](C)([C@@H](C)O)O2)O1,-2.16% [at 25.3 µM] (inactive),–
NNC(=O)c1nn(Cc2ccc(Cl)cc2Cl)c2ccccc12,1.87% (inactive),–
CC[C@H]1C2CC3[C@@H]4N(C)c5ccccc5[C@]45C[C@@H]([C@H]2[C@H]5O)N3[C@H]1O,-3.69% [at 38.5 µM] (inactive),–
C/C=C(\C)C(=O)OC1CC2C(CC=C3CC(OC4CC(OC)C(OC5CC(OC)C(OC6CC(OC)C(OC7CC(OC)C(O)C(C)O7)C(C)O6)C(C)O5)C(C)O4)CCC32C)C2(O)CCC(C(C)=O)C12C (stereo not given),9.98% [at 11.6 µM] (inactive),–
C[C@@H]1Cc2c(Cl)cc(C(=O)N[C@@H](Cc3ccccc3)C(=O)O)c(O)c2C(=O)O1,-13% [at 38.5 µM] (inactive),–

Compound,"activity change, negative = cytotoxicity",Potency
CO[C@H]1[C@H](O)[C@H](O[C@H]2CC[C@]3(C=O)C4CC[C@]5(C)[C@H](C6=CC(=O)OC6)CC[C@]5(O)C4CC[C@@H]3C2)O[C@@H](C)[C@@H]1O (stereo not given in full),–,126 nM (active)
CCC(C)C1NC(=O)C2CCCN2C(=O)C(CC(C)C)OC(=O)CCNC(=O)C(C)N(C)C(=O)C(C(C)C)N(C)C1=O (stereo not given) (cyclo([ξLac(3-iPr)]PI[NMeV][NMeA][βAla]); configuration not given here),-15.4% [at 25.3 µM] (inactive),–
O=C(NCCN1CCC2(CC1)C(=O)NCN2c1cccc(F)c1)c1ccc(F)c(F)c1,6.17% (inactive),–
C#CC1(O)CCC2C3CCC4=CC(=O)CCC4=C3C=CC21C (stereo not given),–,1120 nM (active)
N#CC(O[C@@H]1O[C@H](CO)[C@@H](O)[C@H](O)[C@H]1O)c1ccccc1 (stereo not given in full),9.26% (inactive),–
COc1ccc2c3c4n(c2c1)[C@@H](C=C(C)C)OOC(C)(C)C[C@@H]4N1C(=O)[C@@H]2CCCN2C(=O)[C@]1(O)[C@H]3OCC=C(C)C,5.65% [at 25.3 µM] (inactive),–
C[C@H]1O[C@@H](O[C@H]2CC[C@]3(CO)C4CC[C@]5(C)[C@@H](C6=CC(=O)OC6)CC[C@]5(O)[C@@H]4CC[C@H]3C2)[C@H](O)[C@H](O)[C@@H]1O[C@@H]1O[C@H](CO)[C@@H](O)[C@H](O)[C@H]1O (stereo not given in full),–,3160 nM (active)
Cc1cccc(NC(=O)NC2N=C(c3ccccc3)c3ccccc3N(CC(=O)c3ccccc3C)C2=O)c1 (stereo not given),4% (inactive),–
CC(C)OC(=O)c1ccnc2cc(C(OCCN3CCCCC3)c3ccccc3Cl)sc12 (stereo not given),0.0882% (inactive),–
C=CC(C)(C)C12C=C(O)C(=O)N3/C(=C\c4cnc[nH]4)C(=O)NC31N(OC)c1ccccc12 (stereo not given),-4.34% [at 25.3 µM] (inactive),–
CC(=O)C1CCC2C3CCC4C[C@@H](O)CCC4(C)C3CCC12C (stereo not given in full),15.9% (inactive),–
C=C1C(=O)CC2OC2(C)CC2OC(=O)C(=C)C2C(O)C1OC(=O)/C(C)=C\C (stereo not given),4.72% [at 38.5 µM] (inactive),–
C[C@]12CC[C@H](O)C[C@@]1(O)CC[C@@H]1[C@@H]2CC[C@]2(C)[C@@H](c3ccc(=O)oc3)CC[C@]12O,-1.17% (inactive),–
CCC1CC2CN3CCc4c([nH]c5ccccc45)C(C(=O)OC)(C2)C13 (stereo not given),-12.2% [at 38.5 µM] (inactive),–
C[C@@H]1C[C@@H](O)[C@]2(O)O[C@@H]3C[C@@]4(C=O)C(CC[C@@H]5C4CC[C@]4(C)[C@@](O)(C6=CC(=O)OC6)CC[C@]54O)C[C@H]3OC2O1 (stereo not given in full),–,3980 nM (active)
C[C@H]1CC[C@@H]2[C@@H](C)[C@H]3[C@H](C[C@H]4[C@@H]5CC=C6CC(O[C@@H]7O[C@H](CO)[C@@H](O)[C@H](O[C@@H]8O[C@H](CO)[C@@H](O)[C@H](O)[C@H]8O)[C@@H]7O[C@@H]7O[C@@H](C)[C@H](O)[C@@H](O)[C@H]7O)CC[C@]6(C)[C@H]5CC[C@]34C)N2C1 (stereo not given in full),8.23% [at 11.6 µM] (inactive),–
CC1CCCC(=O)CCC/C=C/c2cc(O)cc(O)c2C(=O)O1 (stereo not given),17.8% [at 38.5 µM] (inactive),–
C[C@@]1(CO)[C@H](O)CC[C@@]2(C)[C@H]1CC[C@H]1C[C@@H]3C[C@@]12CC[C@]3(O)CO,-14.1% [at 38.5 µM] (inactive),–
Fc1cc(F)c2c(c1)C1C=CCC1C(c1cccnc1)N2 (stereo not given),–,10000 nM (active)
C[C@]12CC[C@@H](O[C@@H]3O[C@H](CO)[C@@H](O)[C@H](O)[C@H]3O)C[C@@]1(O)CCC1C2CC[C@]2(C)[C@@H](C3=CC(=O)OC3)CC[C@]12O (stereo not given in full),–,398 nM (active)
